# In the library only some 4.7% were active in any assay of this set; here they are far more common.
# GDH-TPI inh: GDH-TPI coupled enzyme inhibition counter-screen; GDH-TPI coupled enzyme counterscreen, NADH absorbance; inhibition, % at 4.8 µM; 360,000 compounds, 1.2% hits;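 also: 0% = DMSO wells and 100% = wells lacking the enzyme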
# Mtb FBA inh: inhibits M. tuberculosis FBA enzyme; 360,000 compounds, 2.3% hits; AID 588726; purified M. tuberculosis FBA, fluorescence read-out; P9WQA3; inhibition, % at 1 µM; in the data active = inhibition above about 27%;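 also: 0% = vehicle and 100% = reference inhibitor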
# Target sequence (P9WQA3 whole entry, looked up): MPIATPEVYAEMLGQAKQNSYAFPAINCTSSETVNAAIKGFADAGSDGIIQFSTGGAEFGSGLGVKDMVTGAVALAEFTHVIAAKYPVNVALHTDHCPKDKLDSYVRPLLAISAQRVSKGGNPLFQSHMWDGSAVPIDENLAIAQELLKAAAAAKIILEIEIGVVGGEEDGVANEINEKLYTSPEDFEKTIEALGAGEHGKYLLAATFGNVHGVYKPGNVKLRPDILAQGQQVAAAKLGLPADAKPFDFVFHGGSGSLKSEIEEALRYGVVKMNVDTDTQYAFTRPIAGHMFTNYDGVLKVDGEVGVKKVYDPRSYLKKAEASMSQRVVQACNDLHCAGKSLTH
# CCHF vOTU inh: CCHFV vOTU protease inhibition | Pep-AMC fluorescence | inhibition, % at 11.5 µM | 370,000 compounds, 0.55% hits | AID 651958; also: 0% = vehicle wells with enzyme and 100% = no enzyme wells
# RecA intein inh: Mtb RecA intein splicing inhibition; cell-free RecA intein splicing, fluorescence; P9WHJ3; inhibition, % (concentration not given with the values); 290,000 compounds, 0.75% hits; in the data active = inhibition above about 30%;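 also: 0% = vehicle wells and 100% = reference inhibitor control wells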
# 3CLpro inhibitor: SARS-CoV 3CLpro protease inhibition. inhibition, % at 6 µM. P0C6X7. recombinant SARS-CoV 3CLpro, quenched FRET peptide cleavage. AID 1706. 290,000 compounds, 0.14% hits; in the data active = inhibition above about 12%
# VHR inh abs: inhibitors of human VHR1 phosphatase (DUSP3). P51452. recombinant VHR phosphatase, pNPP absorbance. inhibition, % at 13.3 µM. 290,000 compounds, 0.52% hits. AID 1654; in the data active = inhibition above about 50%
# Target sequence (P51452 whole entry, looked up): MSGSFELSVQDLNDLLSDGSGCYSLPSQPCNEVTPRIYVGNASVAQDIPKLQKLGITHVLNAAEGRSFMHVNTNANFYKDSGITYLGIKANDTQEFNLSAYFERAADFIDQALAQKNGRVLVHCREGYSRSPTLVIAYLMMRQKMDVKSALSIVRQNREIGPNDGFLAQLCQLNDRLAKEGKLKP
# * marks the source's active call; other numbers are inactive results; i = inactive; . = no result given; + = active, no number; ! = not active in a repeat. Rule as the data show it, unless noted: active = inhibition above about 30%; inactive = the rest.
SMILES,GDH-TPI inh,Mtb FBA inh,CCHF vOTU inh,RecA intein inh,3CLpro inhibitor,VHR inh abs
COc1ccc(Cl)cc1-c1cc(C(=O)NCc2cc(C(F)(F)F)cc(C(F)(F)F)c2)[nH]n1,4,-3,5,.,.,.
CC(C)(C)c1ccc(OC(=O)Nc2ccc(O)c(C(=O)O)c2)cc1,-2,80*,0,2,5,4
COC(=O)C1=CN(CCCN2CCCC2=O)C=C(C(=O)OC)C1c1ccccc1C(F)(F)F,22,123*,-181,i,-1,13
COC(=O)[C@]12C[C@H](CC(=O)N3CCN(C(=O)C4CC4)CC3)C(=O)N(Cc3ccccc3)C1=C[C@H](C1CCCC1)O[C@@H]2C,.,.,0,.,.,.
C=CCn1c(O)c(N=NC(=S)Nc2ccc(OC)c(Cl)c2)c2ccccc21,46*,0,0,15,5,-8
N=c1c(C(=O)NCC2CCCO2)cc2c(=O)n3ccccc3nc2n1Cc1ccccc1Cl (stereo unspecified),6,166*,-146,-463,4,19
O=C(NCCO)Nc1ccc2nc(-c3ccco3)c(-c3ccco3)nc2c1,.,.,.,.,0,31
Cc1ccc(OCC(=O)NC(C)c2ccc(Cl)c(Cl)c2)c([N+](=O)[O-])n1 (stereo unspecified),4,-4,7,2,4,52*
CCCCC[C@@H]1C=C(C(=O)O)[C@H](c2ccc(CC)cc2)N1S(=O)(=O)c1ccc(C)cc1,4,3,2,.,.,.
CCc1cc(=O)oc2c3c(cc(OCC(=O)NCCCOC)c12)OC(C)(C)CC3,9,+,-254,1,-1,16
COc1cc(CNC2CCCC2)c(Br)cc1OC1CCCC1,3,3,4,0,-2,24
O=C(O)CSc1nnc(-c2cccc(S(=O)(=O)N3CCOCC3)c2)n1-c1ccc(F)cc1,-9,0,-7,.,.,.
COCCN(C(=O)CSc1nnc(-c2cccs2)n1N)c1c(N)n(Cc2ccccc2)c(=O)[nH]c1=O,-3,-3,-12,-2,-4,1
COc1cc(/C=N/NC(=O)c2ccc(N(C)S(=O)(=O)c3ccccc3)cc2)cc(OC)c1OC,19,2,-16,4,6,-5
Cc1ccc(C(=O)N/N=C\C=C\c2ccc(Br)cc2)cn1,35*,-3,-7,-2,-2,-1
COc1ccc(C2Nc3ccccc3NC3=C2C(=O)CC(C)(C)C3)cc1OC (stereo unspecified),8,2,17,2,-3,18
C=CCn1c(O)c(C=NCCN2CCOCC2)c(=O)[nH]c1=S,48*,-3,0,-1,0,13
C=CCn1c(N)c(C(=O)OC(C)CC)c2nc3ccccc3nc21 (stereo unspecified),20,167*,-207,-77,-4,22
O=c1c(-c2nc3ccccc3s2)cccn1Cc1ccc(Cl)cc1,10,142*,-46,-1,2,19
COc1cc2ccccc2cc1C(=O)Nc1ccccc1N1CCCC1,3,+,17,12,.,.
O=C(C[C@@H]1C=C[C@@H](NC(=O)c2cccnc2)[C@@H](CO)O1)NCc1ccncn1,.,.,1,.,.,.
Cc1ccc(/C=C2\NC(=S)NC2=O)cc1[N+](=O)[O-],10,-3,-8,2,-1,24
COc1ccc2oc(=O)c(C(=O)Nc3cccc(C(C)=O)c3)cc2c1,-6,0,-6,0,-1,10
C/C(=N\Nc1c([N+](=O)[O-])c(C)nn1C)c1ccc(F)cc1F,33*,0,14,0,6,-2
Clc1ccc(-n2c(SCc3cccc4ccccc34)nnc2-c2ccco2)cc1,.,.,11,.,.,.
SMILES,GDH-TPI inh,Mtb FBA inh,CCHF vOTU inh,RecA intein inh,3CLpro inhibitor,VHR inh abs
COc1ccc(C(=O)OCCN2CCN(C3CN(Cc4cn(Cc5cccc(F)c5)nn4)S(=O)(=O)C3)CC2)cc1OC (stereo unspecified),.,.,-2,.,.,.
COC(=O)c1cc2c(c3c4cc(OC)ccc4n(S(=O)(=O)c4cccc(C)c4)c13)C(=O)N(Cc1ccc(C(F)(F)F)cc1)C2,.,.,16,.,.,.
CCC(=O)Nc1cc2nn(-c3ccc(C)cc3)nc2cc1C,13,6,-14,.,-1,-1
COc1cc2c(cc1OC)C(c1cc(Br)c(OC)c(OC)c1)CC(=O)N2 (stereo unspecified),20,2,-4,-3,2,26
N#C/C(=C/c1ccccc1)C(=O)NCc1ccccc1,4,2,16,3,3,34
COc1ccc(-c2nc3ccc(C)cn3c2NCc2ccccc2)cc1SC1CCCCC1,13,25,.,0,.,.
CCOC(=O)CSc1nc2cccnc2n1-c1ccc(F)cc1,3,1,5,0,6,9
CN(C)c1ccc(C=NCC2(O)CCOC(C)(C)C2)cc1 (stereo unspecified),48*,2,14,1,-3,16
Cc1cc(C(=O)N2CCC2(C)C(=O)NCc2cccc3ccccc23)nn1C (stereo unspecified),3,6,-6,.,.,.
CCCC(=O)OC[C@H]1CN([C@H](C)c2ccccc2)S(=O)(=O)c2c(F)cccc2O1,.,.,5,.,.,.
COc1cc(/C=C2\SC(=S)N(CCC(=O)Nc3cccc(O)c3)C2=O)cc(OC)c1OC,0,-4,1,.,-1,6
O=C(O)C/C(=C\c1cc(Br)cs1)c1nc2ccccc2o1,27,0,18,-1,6,3
COc1ccc(N2C(=O)CC(N3CCN(S(=O)(=O)c4cc(C)ccc4C)CC3)C2=O)cc1 (stereo unspecified),-1,0,5,.,0,22
Cc1ccc2nc(C)cc(Nc3ccc4c(c3)OCCO4)c2c1,33*,3,5,3,1,-2
O=c1c2ccccc2[se]n1-c1ccccc1,84*,-2,-1,-1,1,16
Cc1cc(OC(C)C(=O)NCC2CCC(C(=O)O)CC2)c2c(C)c(Cc3ccccc3)c(=O)oc2c1 (stereo unspecified),10,22,-13,-3,8,-3
O=C(c1ccco1)N(Cc1cccc([N+](=O)[O-])c1)c1ccc(Br)cc1,5,-2,11,-1,5,1
CC(=O)c1sc(=S)n(-c2ccccc2)c1C,68*,2,4,-11,1,22
CSc1ccccc1C(=O)NCCCn1ccnc1,14,-2,-2,4,2,54*
Cc1cnc(C(=O)OCc2ccc(Br)cc2F)cn1,-1,1,9,-3,-2,58*
COc1ccc(/C=N/NC(=O)CC(=O)NCc2cccnc2)c(OC)c1,18,-2,22,2,5,17
CCOc1ccc(C2C(C#N)=C(N)SC(N)=C2C#N)cc1OC,.,.,.,-4,1,-17
C=C(C)c1cccc(C(C)(C)NC(=O)N2CCCCC2CC)c1 (stereo unspecified),5,180*,6,3,6,-2
CC(C)Oc1ccc(CN2CCC2(C)C(=O)Nc2cccc3cccnc23)cc1 (stereo unspecified),0,2,2,.,.,.
Cc1noc(C)c1CSCC(=O)Oc1ccc(N(C)S(=O)(=O)c2ccccc2)cc1,0,0,6,38*,.,.
